Measured values as given in PubChem BioAssay (NCI).
This is part of a sample that, as a whole, favours compounds with a hit. Of some 79,000 tested, about 15% had one in any assay. Rule as the data show it: active = growth inhibition above about 70%; inactive = the rest.

Columns and labels:
[1] = NCI Yeast Anticancer Drug Screen. Data for the rad50 strain (AID 155);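 also: 0% = growth of vehicle-only cultures of the same strain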; conditions: S. cerevisiae rad50 strain growth inhibition; at 50.0 µM; stronger effect = higher value
Summary of the method: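 Inhibition values express reduced yeast growth in compound-treated cultures relative to vehicle-treated controls.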

[2] = NCI Yeast Anticancer Drug Screen. Data for the mec2-1 strain (AID 157); conditions: S. cerevisiae mec2-1 strain, at 50.0 µM, stronger effect = higher value
Summary of the method: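 Test agents were screened against the mec2-1 yeast strain, with defined DNA repair or cell cycle alteration. Growth was scored as inhibition against vehicle-only controls.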

[3] = NCI Yeast Anticancer Drug Screen. Data for the sgs1 mgt1 strain (AID 161);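 also: 0% = growth of cultures given vehicle only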; conditions: S. cerevisiae sgs1 mgt1 strain, at 50.0 µM, stronger effect = higher value
Summary of the method: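 Genetically altered yeast, compound exposure, growth inhibition relative to vehicle.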

[4] = NCI Yeast Anticancer Drug Screen. Data for the cln2 rad14 strain (AID 165);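 also: 0% = growth equal to vehicle treated cultures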; conditions: S. cerevisiae cln2 rad14 strain, at 50.0 µM, stronger effect = higher value
Summary of the method: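 Growth of compound-exposed yeast (cln2 rad14 genotype) measured and expressed as inhibition relative to vehicle.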

[5] = NCI Yeast Anticancer Drug Screen. Data for the bub3 strain (AID 167); conditions: S. cerevisiae bub3 mutant strain, at 50.0 µM, stronger effect = higher value
Summary of the method: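 Steps: expose the mutant yeast strain to compound; grow alongside vehicle-treated cultures; measure growth; express inhibition against the vehicle cultures.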

[6] = NCI Yeast Anticancer Drug Screen. Data for the mlh1 rad18 strain (AID 175); conditions: S. cerevisiae mlh1 rad18 strain growth inhibition; at 50.0 µM; stronger effect = higher value
Summary of the method: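 In this whole-cell yeast screen, a strain with altered DNA damage repair is challenged with compound, and its growth is measured against matched vehicle-treated controls.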

Measured: growth inhibition

CCC=Nc1ccccc1CO
inactive: [1] 12.2% | [2] 8.5% | [3] -1.05% | [4] 30.3% | [5] -4% | [6] 5.4%

Cc1[nH]c2ccccc2c1C1=CC(=O)c2ccccc2C1=O
inactive: [1] 8.55% | [2] 18% | [3] 21.6% | [4] 2.6% | [5] -1% | [6] 13.8%

O=C1CSC(c2ccc(Br)cc2)N1c1nncs1 (configuration not stated)
inactive: [1] -2.75% | [2] 19.6% | [3] 18.2% | [4] -9.95% | [5] 6.6% | [6] 23.3%

C/C=C(\C)CCC(C)(O)CC (configuration not stated)
inactive: [1] 2.2% | [2] -15.6% | [3] 7.45% | [4] 3% | [5] -22.4% | [6] 14.1%

SC1CCCN(Cc2ccccc2)C1 (configuration not stated)
inactive: [1] 24.9% | [2] 4.9% | [3] 2.15% | [4] 33.8% | [5] 8.9% | [6] 17.6%

Cc1ccc(O)c(C(C)C)c1
inactive: [1] -26.4% | [2] -48.8% | [3] -34.4% | [4] -16.1% | [5] -40.2% | [6] -8.6%

CCc1ccc(CC)c(OC)c1
inactive: [1] 16.6% | [2] -1.8% | [3] 0.4% | [4] -27.2% | [5] -11.1% | [6] 18.7%

COc1cc2c(OC)cc1CSCc1sc(C)c(c1Br)CSC2
inactive: [1] 19.1% | [2] 21.5% | [3] 4.7% | [4] -26.6% | [5] 12.7% | [6] 14.8%

O=C(O)C(Oc1ccc(Cl)cc1Cl)C(Oc1ccc(Cl)cc1Cl)C(=O)O (configuration not stated)
inactive: [1] -3.95% | [2] -4.1% | [3] -9.95% | [4] -15.5% | [5] 1.75% | [6] 3.75%

O=C(O)c1cc(Cl)cc([N+](=O)[O-])c1
inactive: [1] 41.1% | [2] -3% | [3] 52.5% | [4] 19.3% | [5] 23% | [6] 52.9%

CNCCCCCCNc1cc(OC)cc2cccnc12
inactive: [1] 45% | [2] 18.7% | [3] 56% | [4] 7.05% | [5] 23.1% | [6] 58.8%

Cc1ccc(OC(=O)NC(C)(C)C)cc1
inactive: [1] 0.8% | [2] -18.9% | [3] 11.2% | [4] -35.1% | [5] 11.8% | [6] -12.5%

c1ccc2c(c1)NC(C1OC3CCCN3C1C1Nc3ccccc3S1)S2 (configuration not stated)
inactive: [1] -43.2% | [2] -6% | [3] -28.6% | [4] -1.5% | [5] -14.1% | [6] -24.4%

COc1ccc2c(c1)C(=O)N1CCOC1C2C(=O)O (configuration not stated)
inactive: [1] 0.1% | [2] -31.8% | [3] -9.5% | [4] 11.3% | [5] -0.8% | [6] -30.3%

CCOC(=O)C(C)(C(=O)OCC)c1c[n+]([O-])c2ccccc2c1[N+](=O)[O-]
inactive: [1] 13.8% | [2] -5.15% | [3] 19.3% | [4] -22.4% | [5] -4.55% | [6] 12.9%

CC1C2c3ccccc3C(c3ccccc32)C1CN1C(CCO)COC1c1ccccc1 (configuration not stated)
inactive: [1] 4.05% | [2] 8.9% | [3] -3.25% | [4] -1.75% | [5] 1.4% | [6] 7.6%

CCOP(=O)(Cc1ccc(CP(=O)(OCC)OCC)n1C)OCC
inactive: [1] -6.15% | [2] -7.5% | [3] -13.7% | [4] 17.4% | [5] -4.7% | [6] 15.1%

O=[N+]([O-])c1cccc(/C=C/COc2ccccc2)c1
inactive: [1] -1.35% | [2] -10.4% | [3] -10.8% | [4] -48.7% | [5] 10.6% | [6] -18.9%

CCOC(=O)c1nnc(-c2ccccc2)nc1Cl
inactive: [1] -2.55% | [2] 3.45% | [3] 0.15% | [4] -12.9% | [5] 3.7% | [6] 4%

Cn1c2cc3ccccc3cc2nc2cc3c(cc21)c(Cl)c(=O)c1ccccc13
inactive: [1] 10% | [2] -3% | [3] 12.8% | [4] 5.85% | [5] -4.45% | [6] -2.35%

CC1(C)CC2=C(SC3C=CC=CC3N2)C(=O)C1C(=O)C(N)=O (configuration not stated)
inactive: [1] -34.7% | [2] -15% | [3] -5.05% | [4] -3.65% | [5] -23.1% | [6] -33.8%

O=C1c2ccccc2C(=O)c2c1ccc(C1C(=O)c3ccccc3C1=O)c2-c1c(C2C(=O)c3ccccc3C2=O)ccc2c1C(=O)c1ccccc1C2=O
inactive: [1] -18.4% | [2] -16.8% | [3] -35.5% | [4] -17.5% | [5] -33.1% | [6] 4.15%

CCOC(=O)C(=N\Nc1ccccc1Br)/C(C)=N\NC(N)=S
inactive: [1] 50% | [2] 19.6% | [3] 56.9% | [4] 14.7% | [5] 9.3% | [6] 33%

O=C(NCCO)Nc1ccccc1F
inactive: [1] 10.2% | [2] 3.65% | [3] -3.65% | [4] -27.3% | [5] -7.75% | [6] 5.55%

O=C1CCCC2=C1CC1=C(CCCC1=O)N2c1ccc([N+](=O)[O-])cc1
inactive: [1] -35.8% | [2] -30.1% | [3] -42% | [4] -10.3% | [5] 0.45% | [6] -19.3%

O=C1C(NS(=O)(=O)c2ccccc2)=C(N(Cc2ccccc2)Cc2ccccc2)C(=O)c2ccccc21
inactive: [1] 9.1% | [2] 7.4% | [3] 26.1% | [4] 2.1% | [5] 8.95% | [6] -6.75%

CNC(=O)c1ccccc1C(O)c1ccc(C)cc1 (configuration not stated)
inactive: [1] 7.65% | [2] -6.3% | [3] 17.6% | [4] 23.4% | [5] 37.6% | [6] 20.6%

COc1ccccc1CC/C(C)=N/NS(=O)(=O)c1ccc(C)cc1
inactive: [1] 10.8% | [2] 4.1% | [3] 6.35% | [4] -24.1% | [5] 11.5% | [6] 6.5%

N#CCCBr
inactive: [1] 23.9% | [2] 0.15% | [3] 7.45% | [4] -22.6% | [5] 15.7% | [6] 31.1%

NCCCCCCCCCCCCN
inactive: [1] -6.15% | [2] -11.8% | [3] -0.3% | [4] -37.2% | [5] -13.5% | [6] 19%

Cc1ccc(CC(=S)N2CCOCC2)cc1
inactive: [1] 19.8% | [2] 24.2% | [3] 10.8% | [4] 10.9% | [5] 25.2% | [6] 16.6%

C=CCn1c(SCc2ccccc2)nccc1=O
inactive: [1] 25.1% | [2] -10.8% | [3] 16.9% | [4] -33% | [5] 7.15% | [6] 8.9%

CC(=O)Nc1cc(C(C)=O)ccc1O
inactive: [1] 0.95% | [2] -0.5% | [3] -3.95% | [4] -32.7% | [5] -14% | [6] 6.6%

CCCCSc1nc2ccccc2c(=O)[nH]1
inactive: [1] -10.7% | [2] -13% | [3] -4.6% | [4] 13.3% | [5] 9.3% | [6] 3.1%

COc1ccccc1-n1c(O)c(N=Nc2ccc(Cl)cc2)c(=O)n(-c2ccc(I)cc2)c1=S
inactive: [1] 45.4% | [2] 10% | [3] 36% | [4] -9% | [5] 1.25% | [6] 27.1%

Cc1nc(-c2ccc([N+](=O)[O-])cc2)cn2c1nc1ccccc12
inactive: [1] -26.9% | [2] -33% | [3] -34.1% | [4] -67.6% | [5] -4.25% | [6] -17.8%

C/C=C\COC(=O)C(C)OC(=O)OCC (configuration not stated)
inactive: [1] 14.2% | [2] 11.8% | [3] 4.85% | [4] 5.75% | [5] -0.65% | [6] 0.5%

C=Cc1c(C)c(OC)cc2c1Oc1ccc(OC)c(C)c1CC2
inactive: [1] 0.75% | [2] -0.2% | [3] 19.5% | [4] 8.35% | [5] 13.8% | [6] -23.6%

CC(=O)N(C)O
inactive: [1] 21.2% | [2] 17.4% | [3] -4.05% | [4] -5.85% | [5] -19.9% | [6] -0.4%

CS(C)=O.[Cl-].[Cl-].[NH-]CC(O)C[N-]CC(O)CN.[Pt+4] (configuration not stated)
inactive: [1] -9.2% | [2] -19.7% | [3] -20.4% | [4] -9.65% | [5] -3.5% | [6] 9.55%

CSc1nc2c(c(=O)n1C)N=C(c1ccccc1)[C@H](C(CC(=O)c1ccccc1)c1ccccc1)C(c1ccccc1)N2 (some centres not stated)
inactive: [1] 46.6% | [2] 43.9% | [3] 41.1% | [4] 24.2% | [5] 14.6% | [6] 11.8%

CCCCCCCCCCCCOC1OC(COC(C)=O)C(OC(C)=O)C(OC(C)=O)C1OC(C)=O (configuration not stated) (tested in a mixture with another compound)
inactive: [1] -7.9% | [2] -15.4% | [3] -15.6% | [4] -22.2% | [5] -2.45% | [6] -14.4%
